The panel holds about 83,000 compounds, 20% with a hit somewhere; the sample as a whole holds those more often.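 The endpoint reported here, percent growth, reads 100 for growth as untreated, 0 for no net growth and -100 for all cells dead.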 Active and inactive are the calls of the source. How the source made its calls: active means growth percent below 10; inactive means the rest.
Legend:
Test in all cases: NCI-60 one-dose screen, 48 h (100 = growth as untreated, 0 = no growth, -100 = all killed)
Conditions in all cases: 10 µM
DU-145 prostate = test system: DU-145 prostate
K-562 leukemia = test system: K-562 leukemia
MALME-3M melanoma = test system: MALME-3M melanoma
MDA-MB-231 breast = test system: MDA-MB-231 breast
RXF 393 renal = test system: RXF 393 renal
SF-268 CNS = test system: SF-268 CNS
SF-295 CNS = test system: SF-295 CNS
SF-539 CNS = test system: SF-539 CNS
UACC-257 melanoma = test system: UACC-257 melanoma
M14 melanoma = test system: M14 melanoma

Measured: growth

O=C(c1ccc(O)cc1)C1[C@H](c2ccc(Br)cc2)[C@@H](c2ccccc2)NC12C(=O)Nc1ccccc12 (stereo not given in full)
inactive: DU-145 prostate 49.1% | K-562 leukemia 35.3% | MALME-3M melanoma 43.6% | SF-268 CNS 35.5% | SF-295 CNS 29.9% | SF-539 CNS 41.2% | UACC-257 melanoma 75.9% | M14 melanoma 51.7%
active: MDA-MB-231 breast -40.8% | RXF 393 renal -16.4%

COc1ccc(NC(=O)Nc2ccc(OCC(=O)N=Nc3c(O)[nH]c4ccc([N+](=O)[O-])cc34)cc2)cc1
inactive: DU-145 prostate 91% | K-562 leukemia 95.7% | MALME-3M melanoma 94.5% | MDA-MB-231 breast 56% | RXF 393 renal 107% | SF-268 CNS 63.7% | SF-295 CNS 100% | SF-539 CNS 73.3% | UACC-257 melanoma 107% | M14 melanoma 118%

COc1cccc(-c2ccc(/C=N/NC(=O)c3[nH]c4ccc(Br)cc4c3-c3ccccc3)o2)c1
inactive: DU-145 prostate 25.9% | MALME-3M melanoma 47.5% | MDA-MB-231 breast 23.6% | RXF 393 renal 26.1% | SF-268 CNS 33.5% | UACC-257 melanoma 36.9% | M14 melanoma 16.7%
active: K-562 leukemia 3.8% | SF-295 CNS -14.6% | SF-539 CNS -67.7%

COc1ccc(CCN2C(=O)/C(=C/c3csc(C#N)n3)SC2=S)cc1OC
inactive: MDA-MB-231 breast 95.7% | SF-268 CNS 99.4% | SF-295 CNS 98.7% | UACC-257 melanoma 13.4%
active: DU-145 prostate -10.9% | K-562 leukemia 1.08% | MALME-3M melanoma 2.58% | RXF 393 renal -1.04% | SF-539 CNS -1.47% | M14 melanoma 2.13%

COc1cc2c(cc1OC)/C(=C\c1sc(Nc3ccc(O)cc3)nc1O)C(C(=O)O)=N2
inactive: K-562 leukemia 11.2% | MALME-3M melanoma 12.8% | MDA-MB-231 breast 29.8% | RXF 393 renal 25% | SF-268 CNS 54.2% | SF-295 CNS 11.9% | UACC-257 melanoma 48.8%
active: DU-145 prostate 6.39% | SF-539 CNS -20.2% | M14 melanoma 4.93%

COc1ccc(C(=O)Nc2sc3c(c2C#N)CCC(=O)C3)cc1C(F)(F)F
inactive: DU-145 prostate 25.3% | SF-268 CNS 26.8%
active: K-562 leukemia 3.54% | MALME-3M melanoma -52.3% | MDA-MB-231 breast -50.8% | RXF 393 renal -41.9% | SF-295 CNS -15.4% | SF-539 CNS -82.7% | UACC-257 melanoma -15.8% | M14 melanoma -16.8%

Cn1cc(-c2cc(N)n3nc(-c4c[nH]c5ccc(Br)cc45)cc3n2)c2cc(Br)cnc21
active: DU-145 prostate -75.6% | K-562 leukemia -27.4% | MALME-3M melanoma -92.1% | MDA-MB-231 breast -82.5% | RXF 393 renal -71.2% | SF-268 CNS -22.5% | SF-295 CNS -86.4% | SF-539 CNS -97.6% | UACC-257 melanoma -65.4% | M14 melanoma -90.6%

COc1cccc(/C=C2\N=C(C)N(CCc3ccc(S(N)(=O)=O)cc3)C2=O)c1
inactive: DU-145 prostate 112% | K-562 leukemia 99.9% | MALME-3M melanoma 98.2% | MDA-MB-231 breast 104% | RXF 393 renal 121% | SF-268 CNS 101% | SF-295 CNS 105% | SF-539 CNS 99.8% | UACC-257 melanoma 101% | M14 melanoma 100%

Nc1nnc(-c2c[nH]c3ncccc23)c(-c2c[nH]c3ccc(Br)cc23)n1
inactive: DU-145 prostate 62.4% | K-562 leukemia 32.9% | MALME-3M melanoma 46.8% | MDA-MB-231 breast 41.6% | RXF 393 renal 45.4% | SF-268 CNS 51.8% | SF-295 CNS 41.9% | SF-539 CNS 37.2% | UACC-257 melanoma 82.1% | M14 melanoma 50.3%

O=C1Nc2ccc(F)cc2/C1=C/c1cccc(OCc2ccccn2)c1
inactive: DU-145 prostate 42.5% | MALME-3M melanoma 54.1% | MDA-MB-231 breast 30.7% | RXF 393 renal 28.3% | SF-268 CNS 23.4% | SF-295 CNS 24.3% | SF-539 CNS 35.5% | UACC-257 melanoma 44.1% | M14 melanoma 36.3%
active: K-562 leukemia 4.79%

CC(C)CCSc1nc(NC2CC2)c(C#N)c(-c2ccc(C(C)C)cc2)n1
inactive: DU-145 prostate 120% | K-562 leukemia 100% | MALME-3M melanoma 108% | MDA-MB-231 breast 105% | RXF 393 renal 113% | SF-268 CNS 121% | SF-295 CNS 100% | SF-539 CNS 101% | UACC-257 melanoma 103% | M14 melanoma 109%

CC(=O)Nc1ccc(-n2cnc3cc(-c4ccc(O)cc4)ccc32)cc1F
active: K-562 leukemia 6.14% | RXF 393 renal -0.397% | SF-295 CNS 2.75% | SF-539 CNS -5.18%
inactive: DU-145 prostate 34% | MALME-3M melanoma 65.6% | MDA-MB-231 breast 34.7% | SF-268 CNS 40.6% | UACC-257 melanoma 59.8% | M14 melanoma 35.5%

NS(=O)(=O)c1ccc(N=Nc2c(O)n(CC(=O)Nc3ccccc3Br)c3ccccc23)cc1
inactive: DU-145 prostate 34.7% | K-562 leukemia 27.2% | MALME-3M melanoma 26.5% | MDA-MB-231 breast 11.2% | RXF 393 renal 27.6% | SF-268 CNS 86.6% | SF-295 CNS 25.8% | UACC-257 melanoma 50% | M14 melanoma 27.9%
active: SF-539 CNS 5.32%

COc1cc(NC(=O)c2cc(-c3ccc(F)cc3F)ccc2O)cc(OC)c1OC
inactive: DU-145 prostate 34.3% | K-562 leukemia 14% | MALME-3M melanoma 17.4% | MDA-MB-231 breast 47.5% | RXF 393 renal 75.9% | SF-268 CNS 25.9% | SF-295 CNS 65.5% | SF-539 CNS 50.8% | UACC-257 melanoma 55.3% | M14 melanoma 55.8%

O=C(Nc1ccc(I)cc1F)c1cc(-c2ccc(F)cc2F)ccc1O
inactive: DU-145 prostate 21.5% | M14 melanoma 28.8%
active: K-562 leukemia 7.69% | MALME-3M melanoma -21.4% | MDA-MB-231 breast -1.69% | RXF 393 renal -9.21% | SF-268 CNS 8.16% | SF-295 CNS -37.7% | SF-539 CNS 0.0441% | UACC-257 melanoma -7.17%

COc1cccc(COc2ccc(/C=C3\Oc4cc(O)ccc4C3=O)cc2)c1
inactive: DU-145 prostate 31.8% | K-562 leukemia 49.4% | MALME-3M melanoma 14.3% | MDA-MB-231 breast 28.6% | SF-268 CNS 17.2% | SF-539 CNS 30% | UACC-257 melanoma 70.6% | M14 melanoma 35.9%
active: RXF 393 renal -19.3% | SF-295 CNS 9.41%

COc1ccc(-c2ccc(/C=N/NC(=O)c3[nH]c4ccc(Br)cc4c3-c3ccccc3)s2)cc1
inactive: DU-145 prostate 104% | K-562 leukemia 87.6% | MALME-3M melanoma 115% | MDA-MB-231 breast 59.5% | RXF 393 renal 74.2% | SF-268 CNS 60% | SF-295 CNS 71.6% | SF-539 CNS 71.7% | UACC-257 melanoma 106% | M14 melanoma 106%

COc1ccccc1[C@H]1C(C(=O)c2ccc(Cl)cc2)C2(N[C@@H]1c1ccccc1)C(=O)Nc1ccc(Cl)cc12 (stereo not given in full)
active: K-562 leukemia 1.21% | MALME-3M melanoma -24.8% | MDA-MB-231 breast 4.86% | RXF 393 renal -29.4% | SF-295 CNS 2.46% | SF-539 CNS -16.6%
inactive: DU-145 prostate 10.5% | SF-268 CNS 26.3% | UACC-257 melanoma 22.4% | M14 melanoma 28.4%

CN1C(=O)/C(=C/c2ccc3ncsc3c2)NC1=NC12CC3CC(CC(O)(C3)C1)C2
active: MALME-3M melanoma -15% | MDA-MB-231 breast 0.441% | RXF 393 renal -22.7% | SF-539 CNS -32.1% | UACC-257 melanoma -17%
inactive: DU-145 prostate 12.2% | K-562 leukemia 11.9% | SF-268 CNS 24.5% | SF-295 CNS 14.1% | M14 melanoma 36.9%

COc1ccc(OC)c(/C=N/NC(=O)c2ccc3nc(-c4ccc(Cl)cc4)[nH]c3c2)c1
active: RXF 393 renal 3.46%
inactive: DU-145 prostate 48% | K-562 leukemia 47.1% | MALME-3M melanoma 81.6% | MDA-MB-231 breast 10.3% | SF-268 CNS 57% | SF-295 CNS 48.1% | SF-539 CNS 54.7% | UACC-257 melanoma 114% | M14 melanoma 69.1%

Cc1cc(C)cc(Oc2cccc(-c3c(C)nnn3C3CCN(CCN(C)C)CC3)n2)c1
inactive: DU-145 prostate 55.8% | K-562 leukemia 13.6% | MDA-MB-231 breast 36.9% | SF-268 CNS 52.2% | SF-295 CNS 32.9% | SF-539 CNS 34.2%
active: MALME-3M melanoma -40.5% | RXF 393 renal -6.82% | UACC-257 melanoma -31.7% | M14 melanoma 7.14%

Cc1cccc(NC(=O)CSc2nc3ccc(F)cc3c(=O)n2-c2ccc(Cl)cc2)c1C
inactive: DU-145 prostate 69.6% | K-562 leukemia 84.3% | MALME-3M melanoma 65.5% | MDA-MB-231 breast 51.8% | RXF 393 renal 18.8% | SF-268 CNS 59.1% | SF-295 CNS 57.5% | SF-539 CNS 25.7% | UACC-257 melanoma 87.7% | M14 melanoma 74%

CO[C@@H]1CSS[C@H]1Cn1nc(-c2ccc(Oc3ccccc3)cc2)c2c(N)ncnc21
inactive: DU-145 prostate 73.5% | MALME-3M melanoma 63.4% | MDA-MB-231 breast 72.6% | RXF 393 renal 35.5% | SF-268 CNS 70% | SF-295 CNS 43.1% | SF-539 CNS 50% | UACC-257 melanoma 40.8%
active: K-562 leukemia 8.2% | M14 melanoma -64.2%

C=C1CCC2C3(C)COC(c4c(F)cccc4F)OC3CCC2(C)C1CC(O)C1=CCOC1=O (stereo not given)
inactive: DU-145 prostate 68.1% | K-562 leukemia 21.4% | MALME-3M melanoma 96.3% | MDA-MB-231 breast 91.1% | RXF 393 renal 66.1% | SF-268 CNS 98.5% | SF-295 CNS 79.4% | SF-539 CNS 57% | UACC-257 melanoma 74.1% | M14 melanoma 53.9%

O=C(N/N=C/c1ccc(-c2cccc([N+](=O)[O-])c2)o1)c1[nH]c2ccc(Br)cc2c1-c1ccccc1
inactive: MALME-3M melanoma 39% | RXF 393 renal 26.4% | SF-268 CNS 36% | UACC-257 melanoma 41.9% | M14 melanoma 10.4%
active: DU-145 prostate 6.18% | K-562 leukemia 4.74% | MDA-MB-231 breast 6.8% | SF-295 CNS -15.3% | SF-539 CNS -49.8%

O=C(c1ccc(O)cc1)C1[C@H](c2ccccc2Br)[C@@H](c2ccccc2)NC12C(=O)Nc1ccc(Cl)cc12 (stereo not given in full)
inactive: DU-145 prostate 32.5% | SF-268 CNS 27.7% | UACC-257 melanoma 25% | M14 melanoma 28.4%
active: K-562 leukemia 7.61% | MALME-3M melanoma -10.7% | MDA-MB-231 breast -57.3% | RXF 393 renal -19.5% | SF-295 CNS -6.39% | SF-539 CNS 8.24%

O=C(Nc1cc(Cl)cc(Cl)c1)Nc1cc(Cl)cc(Cl)c1
active: K-562 leukemia -25.5% | MALME-3M melanoma -40.5% | MDA-MB-231 breast -65.6% | RXF 393 renal -15.1% | SF-268 CNS 9.6% | SF-295 CNS -47.9% | SF-539 CNS -46.2% | UACC-257 melanoma -29.7% | M14 melanoma -77.9%
inactive: DU-145 prostate 15.2%

Reference: PubChem BioAssay (NCI)
